Source: the supplement of paper PMC9262897, “Low-cost anti-mycobacterial drug discovery using engineered E. coli” (Nature Communications, 2022)
Where a name gives a salt, the structure may show the parent alone. ± gives the standard deviation of the averaged measurements.

System: E. coli TESEC Mtb DapB
Experiment: growth (OD600 after 10 h); higher = more growth (less inhibition)
Details: arabinose induction (level): High; compound 0.1 mM; raw OD600 reference: median of DMSO wells […], cell-free background 0.041
Procedure: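 TESEC E. coli strains in which the native enzyme is deleted and replaced by arabinose-inducible Mtb Asd, DapB, CysH or TrpD, each grown in its selective medium. Strains were screened against the Prestwick library at 0.1 mM and 1% DMSO in 384-well format at low and high arabinose induction. Growth is read as OD600 after 10 h in triplicate.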

| SMILES | growth |
| --- | --- |
| CN(Cc1cnc2nc(N)nc(N)c2n1)c1ccc(C(=O)N[C@@H](CCC(=O)O)C(=O)O)cc1 [Methotrexate] | 0.2 ± 0.0058 |
| C[C@]12C=CC(=O)C=C1CC[C@H]1[C@@H]3C[C@@H](O)[C@](O)(C(=O)CO)[C@@]3(C)C[C@H](O)[C@@]12F [Triamcinolone] | 0.191 ± 0.014 |
| C[C@H](CCC(=O)O)[C@H]1CC[C@H]2[C@@H]3[C@@H](O)C[C@@H]4C[C@H](O)CC[C@]4(C)[C@H]3CC[C@]12C [Urosiol] | 0.168 ± 0.012 |
| C[N+]1(C)CCC(=C(c2ccccc2)c2ccccc2)CC1 [Diphemanil methylsulfate] | 0.187 ± 0.015 |
| O=C(O)CCC(=O)c1ccc(-c2ccccc2)cc1 [Fenbufen] | 0.165 ± 0.0041 |
| Cc1onc(-c2c(Cl)cccc2Cl)c1C(=O)N[C@@H]1C(=O)N2[C@@H]1SC(C)(C)[C@@H]2C(=O)O [Dicloxacillin sodium salt hydrate] | 0.188 ± 0.028 |
| CN1C(=O)OC(C)(C)C1=O [Trimethadione] | 0.193 ± 0.0086 |
| CC(CN(C)C)CN1c2ccccc2CCc2ccccc21 (stereo not given) [Trimipramine maleate salt] | 0.195 ± 0.035 |
| CC(C)/N=c1\cc2n(-c3ccc(Cl)cc3)c3ccccc3nc-2cc1Nc1ccc(Cl)cc1 [Clofazimine] | 0.248 ± 0.023 |
| CN1CCN(C2=Nc3cc(Cl)ccc3Nc3ccccc32)CC1 [Clozapine] | 0.17 ± 0.0049 |
| CN1CCN2c3ccccc3Cc3ccccc3C2C1 (stereo not given) [Mianserine hydrochloride] | 0.189 ± 0.0025 |
| NCCc1cc[nH]n1 [Betazole hydrochloride] | 0.215 ± 0.021 |
| CC(C(=O)O)c1ccc(-c2ccccc2)c(F)c1 (stereo not given) [Flurbiprofen] | 0.208 ± 0.0072 |
| COC(=O)C1=C(C)NC(C)=C(C(=O)OC(C)C)C1c1cccc2nonc12 (stereo not given) [Isradipine] | 0.19 ± 0.019 |
| NS(=O)(=O)c1cc2c(cc1C(F)(F)F)NCNS2(=O)=O [Hydroflumethiazide] | 0.184 ± 0.012 |
| CCOc1ccc(Cc2nccc3cc(OCC)c(OCC)cc23)cc1OCC [Ethaverine hydrochloride] | 0.156 ± 0.0076 |
| NC(CO)C(=O)NNCc1ccc(O)c(O)c1O (stereo not given) [Benserazide hydrochloride] | 0.185 ± 0.023 |
| CC(CNC1CCCCC1)OC(=O)c1ccccc1 (stereo not given) [Hexylcaine hydrochloride] | 0.2 ± 0.027 |
| CC(=O)OCC(=O)NCCCOc1cccc(CN2CCCCC2)c1 [Roxatidine Acetate HCl] | 0.185 ± 0.016 |
| C#C[C@]1(O)CC[C@H]2[C@@H]3CCC4=C(CCC(=O)C4)[C@H]3CC[C@@]21C [Norethynodrel] | 0.149 ± 0.0054 |

Same assay, conditions: arabinose induction (level): Low; compound 0.1 mM; raw OD600 reference: median of DMSO wells 0.227, cell-free background 0.041

| SMILES | growth |
| --- | --- |
| CN(Cc1cnc2nc(N)nc(N)c2n1)c1ccc(C(=O)N[C@@H](CCC(=O)O)C(=O)O)cc1 [Methotrexate] | 0.254 ± 0.022 |
| C[C@]12C=CC(=O)C=C1CC[C@H]1[C@@H]3C[C@@H](O)[C@](O)(C(=O)CO)[C@@]3(C)C[C@H](O)[C@@]12F [Triamcinolone] | 0.229 ± 0.022 |
| C[C@H](CCC(=O)O)[C@H]1CC[C@H]2[C@@H]3[C@@H](O)C[C@@H]4C[C@H](O)CC[C@]4(C)[C@H]3CC[C@]12C [Urosiol] | 0.206 ± 0.03 |
| C[N+]1(C)CCC(=C(c2ccccc2)c2ccccc2)CC1 [Diphemanil methylsulfate] | 0.25 ± 0.028 |
| O=C(O)CCC(=O)c1ccc(-c2ccccc2)cc1 [Fenbufen] | 0.203 ± 0.047 |
| Cc1onc(-c2c(Cl)cccc2Cl)c1C(=O)N[C@@H]1C(=O)N2[C@@H]1SC(C)(C)[C@@H]2C(=O)O [Dicloxacillin sodium salt hydrate] | 0.226 ± 0.018 |
| CN1C(=O)OC(C)(C)C1=O [Trimethadione] | 0.229 ± 0.042 |
| CC(CN(C)C)CN1c2ccccc2CCc2ccccc21 (stereo not given) [Trimipramine maleate salt] | 0.219 ± 0.027 |
| CC(C)/N=c1\cc2n(-c3ccc(Cl)cc3)c3ccccc3nc-2cc1Nc1ccc(Cl)cc1 [Clofazimine] | 0.261 ± 0.012 |
| CN1CCN(C2=Nc3cc(Cl)ccc3Nc3ccccc32)CC1 [Clozapine] | 0.205 ± 0.0082 |
| CN1CCN2c3ccccc3Cc3ccccc3C2C1 (stereo not given) [Mianserine hydrochloride] | 0.243 ± 0.03 |
| NCCc1cc[nH]n1 [Betazole hydrochloride] | 0.254 ± 0.052 |
| CC(C(=O)O)c1ccc(-c2ccccc2)c(F)c1 (stereo not given) [Flurbiprofen] | 0.188 ± 0.023 |
| COC(=O)C1=C(C)NC(C)=C(C(=O)OC(C)C)C1c1cccc2nonc12 (stereo not given) [Isradipine] | 0.21 ± 0.011 |
| NS(=O)(=O)c1cc2c(cc1C(F)(F)F)NCNS2(=O)=O [Hydroflumethiazide] | 0.239 ± 0.028 |
| CCOc1ccc(Cc2nccc3cc(OCC)c(OCC)cc23)cc1OCC [Ethaverine hydrochloride] | 0.165 ± 0.017 |
| NC(CO)C(=O)NNCc1ccc(O)c(O)c1O (stereo not given) [Benserazide hydrochloride] | 0.227 ± 0.024 |
| CC(CNC1CCCCC1)OC(=O)c1ccccc1 (stereo not given) [Hexylcaine hydrochloride] | 0.233 ± 0.024 |
| CC(=O)OCC(=O)NCCCOc1cccc(CN2CCCCC2)c1 [Roxatidine Acetate HCl] | 0.186 ± 0.0097 |
| C#C[C@]1(O)CC[C@H]2[C@@H]3CCC4=C(CCC(=O)C4)[C@H]3CC[C@@]21C [Norethynodrel] | 0.17 ± 0.01 |
